Assay outcomes as filed in PubChem BioAssay.
Hits are enriched below; roughly 27% of the tested compounds scored in any of these assays.
CYP2C9 inhib: blocks human cytochrome P450 2C9 | 20% of 96,000 active | inhibition, % at 5 µM | CYP2C9 Supersomes, luciferin-H conversion, luminescence | P11712 | AID 777;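 active = blocking of liver enzyme CYP2C9 beyond about 50% at 5 µM, limit read from the data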
CYP2C19 activ: activators of human cytochrome P450 2C19 | recombinant CYP2C19, luciferin-H EGE luminescence; active compounds read high; 0 = fully inhibited enzyme, 1 = untreated enzyme | activation factor at 5 µM | 96,000 tested, under 10 active | AID 1025;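 active = activation factor of at least 2 at 5 µM in the primary screen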;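 also: 0 = wells with 2.5 mM tranylcypromine and 1 = vehicle-only wells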
Target sequence (P33261 whole entry, looked up): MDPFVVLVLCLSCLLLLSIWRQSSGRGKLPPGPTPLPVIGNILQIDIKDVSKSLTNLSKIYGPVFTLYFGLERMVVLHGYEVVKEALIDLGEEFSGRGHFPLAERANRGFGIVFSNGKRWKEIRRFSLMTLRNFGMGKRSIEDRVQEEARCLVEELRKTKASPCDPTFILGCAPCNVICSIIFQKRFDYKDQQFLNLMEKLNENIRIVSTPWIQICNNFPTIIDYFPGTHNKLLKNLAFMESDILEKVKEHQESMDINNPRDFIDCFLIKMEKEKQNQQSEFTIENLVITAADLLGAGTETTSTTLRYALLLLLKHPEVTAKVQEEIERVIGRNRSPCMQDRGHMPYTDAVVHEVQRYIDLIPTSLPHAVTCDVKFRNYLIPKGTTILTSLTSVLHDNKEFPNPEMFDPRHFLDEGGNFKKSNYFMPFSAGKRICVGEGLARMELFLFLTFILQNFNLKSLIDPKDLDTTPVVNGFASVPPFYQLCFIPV
CYP2C9 activ: activators of human CYP2C9; AID 1024; 1.4% of 96,000 active; activation factor at 5 µM; P11712; recombinant CYP2C9, luciferin-H conversion, luminescence; active compounds read high; factor 1 = untreated enzyme, 0 = blocked;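 active = activation factor of 2 or more for CYP2C9 at a 5 µM dose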;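 also: 0 = sulfaphenazole-blocked wells and 1 = vehicle-only wells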
Cav32 inh: human Cav3.2 channel inhibition, primary screen; AID 449739; Cav3.2-expressing cells, Fluo-4 calcium fluorescence FDSS; active compounds read low; B-score at 10 µM; O95180; 4% of 100,000 active;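 active = single-dose well whose peak fluorescence ratio is a statistical outlier from its plate by either plate-standardised score or position-corrected B-score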
CYP2C19 inhib: human CYP2C19 inhibition; P33261; CYP2C19 Supersomes, luciferin-H EGE luminescence, 30 min; inhibition, % at 5 µM; 21% of 96,000 active; AID 778;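 active = CYP2C19 inhibition above a set limit at 5 µM in the primary screen, cut at about 50% in these data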;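 also: plate controls were negative control wells for no effect and 2.5 mM tranylcypromine positive control for full effect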
The depositor's hits bear a star; · = not tested or not shown.

SMILES	CYP2C9 inhib	CYP2C19 activ	CYP2C9 activ	Cav32 inh	CYP2C19 inhib
CN(C)c1ccc(NC(=O)CSCc2nc3c(nnn3Cc3ccc(F)cc3)c(=O)[nH]2)cc1	59*	0.6	0.4	0.26	44
O=C(CSc1nc2ccccc2c(=O)n1NC(=O)Cc1ccccc1)NCc1ccccc1Cl	94*	0.1	0.1	-3.2	90*
CCN(CC)S(=O)(=O)c1cc(C(=O)Nc2cc(Cl)ccc2N2CCN(C)CC2)ccc1Cl	39	0.8	0.6	-7.6*	16
Cc1ccccc1NS(=O)(=O)c1cc(C(=O)Nc2ccccc2-c2ccccc2)ccc1Cl	84*	0.6	0.2	-3.4*	36
Cn1c(=O)c2c(nc(CN3CCOCC3)n2CCCO)n(C)c1=O	4	1.1	1	-0.76	-6
COc1ccccc1N1CCN(/N=C/c2c(C)nn(-c3ccccc3)c2C)CC1	16	0.8	0.8	-1.4	21
COc1ccccc1OCCCn1c(=O)oc2ccc(C)cc21	20	0.4	0.8	-3.6	56*
COc1ccccc1OCCCCCc1c(C)n[nH]c1C	13	0.5	0.9	-1.1	54*
Cc1cc2c(=O)n(Cc3ccco3)c(SCC(=O)NCc3ccco3)nc2s1	17	1	0.8	1.5	1
CCNc1sc(C(=O)c2cccs2)c(N)c1-c1nc2ccccc2s1	90*	0.5	0.1	-0.25	53*
Cc1nc(SCC(=O)N2CCCc3ccccc32)c2oc3ccccc3c2n1	-3	1.1	1	-3.3	-5
O=C(Cc1ccccc1)Nc1c(C(=O)N2CCOCC2)cnn1-c1ccccc1	-6	1.1	1.1	0.068	-6
Cc1cc2nc(C3CCN(CC4COc5ccccc5O4)CC3)[nH]c2cc1C (stereo unspecified)	41	0.5	0.6	-6.3*	54*
Cc1nn(-c2ccc(F)cc2)c2c1cc(C#N)c1nc3ccccc3n12	0	1	1	0.016	3
CCN(CC)CCN=C1CCCc2ccccc2N1	9	1	0.9	0.52	5
COc1ccc(Cl)cc1N(CC(=O)Nc1ccc2c(c1)OCO2)S(C)(=O)=O	86*	0.1	0.1	-2.5	95*
Cn1cc(-c2nnnn2-c2cccc(C(F)(F)F)c2)c(C(F)(F)F)n1	42	0	0.6	·	98*
CCCCNC(=O)C(C#N)c1nc2ccccc2nc1N1CCN(c2ccccc2F)CC1 (stereo unspecified)	·	·	·	-7.5*	·
CCC(C)NS(=O)(=O)c1ccc(OCC(=O)N2CCC(C)CC2)cc1 (stereo unspecified)	·	·	·	0.35	·
O=C(NCC(=O)N(c1ccc2c(c1)OCCO2)C(C(=O)NC1CCCC1)c1ccco1)c1ccco1 (stereo unspecified)	·	·	·	-0.65	·
Cc1cc(NC(=O)CCCSc2nc(-c3ccco3)cc(C(F)(F)F)n2)no1	21	0.9	0.8	0.13	8
Cn1c(=O)n(Cc2ccccc2)c(=O)c2c1nc1n2CCCN1CCc1ccccc1	33	0.4	0.7	-2.7	58*
Cc1nnc(OC(C)C)c2nn(-c3ccccc3F)c(C)c12	89*	0.5	0.1	1.2	51*
CN(C)c1ccc(CN2CCCCCC2)cc1	67*	0.4	0.3	-0.93	55*
COc1ccc(NC(=O)COC(=O)c2c(-c3ccccc3)noc2C)cc1	27	0.5	0.7	0.36	53*
SMILES	CYP2C9 inhib	CYP2C19 activ	CYP2C9 activ	Cav32 inh	CYP2C19 inhib
N#Cc1c(NC(=O)CSc2nnc(-c3ccco3)n2-c2ccccc2)sc2c1CCC2	30	0.9	0.7	0.21	9
Cc1cccc(NC(=O)c2nc[nH]c2C(=O)N[C@@H](CC(C)C)C(=O)OC(C)(C)C)c1	·	·	·	1.1	·
CC(C)n1nnc2ccccc2c1=O	-17	1	1.2	-0.21	3
Cn1c(=O)cc(SCC(=O)NCC2CCCO2)c2ccc(Cl)cc21 (stereo unspecified)	·	·	·	-1.7	·
O=C1c2ccccc2C(Nc2ccc(-c3nc4ccccc4[nH]3)cc2)N1Cc1ccco1 (stereo unspecified)	87*	0.3	0.1	-2.2	73*
COc1ccc(CCNC(=O)NC23CC4CC(CC(C4)C2)C3)cc1OC	-46	0.6	1.5	0.39	37
O=C(c1ccc2c3c(cccc13)CC2)N1CCOCC1	-112	0.7	2.1*	0.62	34
Cc1ccc(C2(C(F)(F)F)NC(=O)N3CCCN=C3S2)cc1 (stereo unspecified)	16	0.2	0.8	-1.9	76*
CNC(=O)NC(=O)CSc1ccc(NC(C)=O)cc1	0	1	1	-0.048	2
Cc1cc(C(=O)NCCCN2CCCC2=O)no1	-15	1.1	1.2	0.66	-12
CN(C)c1ncc(S(=O)(=O)c2ccccc2)c(-c2ccccc2Cl)n1	32	0.2	0.7	-1.4	76*
CC(=O)N1CC2(C)CN(C(C)=O)CC(C)(C1)C2O (stereo unspecified)	-19	1	1.2	0.07	4
COc1ccc(-c2nnc(-c3cc4c(ccc5ccccc54)oc3=O)o2)cc1	56*	0.3	0.4	-0.2	68*
O=C(O)c1cc(N2C(=O)C3CC=CCC3C2=O)ccc1NCc1cccnc1 (stereo unspecified)	19	0.8	0.8	·	15
COc1ccc(CNC(=O)CS(=O)Cc2nc(-c3ccccc3C)oc2C)cc1 (stereo unspecified)	75*	0.1	0.2	-1.6	91*
CC1(C)NC(=O)N(CCCOc2ccccc2Br)C1=O	57*	0.1	0.4	0.66	89*
Cc1occc1C(=O)Nc1ccc(Br)cc1F	24	0.5	0.8	1.1	50*
Cc1ccc(N2C(=O)c3n[nH]c(C)c3C2c2ccco2)cc1 (stereo unspecified)	-6	0.9	1.1	0.22	6
CNc1nc2sc3c(c2c(=O)n1C)CC(C)(C)SC3	56*	0.3	0.4	1.2	73*
O=C(CN(C(=O)CNC(=O)c1ccco1)c1ccc(Cl)c(Cl)c1)NC1CCCCC1	89*	0.1	0.1	-4.3*	86*
CC(=O)N(CCCN1CCOCC1)Cc1ccncc1	7	0.9	0.9	0.25	8
CC(=O)c1c(C(C)=O)c(C)n(Cc2ccc3c(c2)OCO3)c1C	55*	0.2	0.5	0.58	75*
C=CCN1C(=NC(=O)CCC)SC2CS(=O)(=O)CC21 (stereo unspecified)	1	0.7	1	0.44	32
Cc1cc(C(=O)CSc2nnc(NCc3ccccc3)s2)c(C)n1C	18	0.8	0.8	-0.78	21
CN1CCN(C(=O)C2=C[C@H](c3ccccc3)C[C@H](OCc3ccc(CO)cc3)O2)CC1	·	·	·	-2.5	·
O=C(NCc1cccnc1)C1CCCN(S(=O)(=O)c2ccc(Br)cc2)C1 (stereo unspecified)	46	0.4	0.5	0.034	63*
